# High-throughput results: PubChem BioAssay, National Center for Advancing Translational Sciences (NCATS)
# D3 ag: qHTS of D3 Dopamine Receptor Agonist: qHTS. D(3) dopamine receptor (Homo sapiens), P35462. D3R DiscoveRx beta-arrestin cells, luminescence, 90 min. max activation, %. actives 0.58% (n = 410,000). AID 652048, 2013; in the data active = max activation above about 30%; also: 0% is about no effect
#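 Agonist mode: compounds and dopamine controls were applied to plated cells for 90 min at 37 degrees C after an overnight attachment at 1500 cells/well. Luminescent read-out followed 30 - 60 minutes at room temperature with DiscoveRx detection reagent.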
# D1 ag: Allosteric Agonists of the Human D1 Dopamine Receptor: qHTS; AID 504660, 2011; D(1A) dopamine receptor (Homo sapiens), P21728; HEK293 T-REx D1 cells, calcium flux, agonist mode; activation, % at 2 µM; actives 1% (n = 360,000); in the data active = activation above about 30%; also: 0% is about no effect
# Target sequence (P21728 whole entry, looked up): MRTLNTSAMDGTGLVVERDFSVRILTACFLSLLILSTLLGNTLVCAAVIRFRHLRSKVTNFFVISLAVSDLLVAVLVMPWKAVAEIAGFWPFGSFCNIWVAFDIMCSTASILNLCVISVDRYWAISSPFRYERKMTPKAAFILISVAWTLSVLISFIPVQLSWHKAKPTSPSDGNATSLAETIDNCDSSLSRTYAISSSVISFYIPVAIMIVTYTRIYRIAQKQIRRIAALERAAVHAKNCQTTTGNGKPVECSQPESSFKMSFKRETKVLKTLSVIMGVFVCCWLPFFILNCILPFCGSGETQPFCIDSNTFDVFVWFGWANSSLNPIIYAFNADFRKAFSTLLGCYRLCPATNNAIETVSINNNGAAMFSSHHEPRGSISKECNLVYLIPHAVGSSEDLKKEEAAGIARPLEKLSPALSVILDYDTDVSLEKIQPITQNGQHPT
#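 Tetracycline-induced HEK293 TREx D1 cells, force-coupled to calcium signalling, were dye-loaded with a no-wash calcium kit. Compound was pin-added after a 10 s baseline. Fluorescence was read kinetically at 1 cycle/s for 180 s, with calcium rises flagged as agonism.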
# D1 antagonist: Antagonist of Human D 1 Dopamine Receptor: qHTS. activity change, negative = inhibition, % at 10 µM. HEK293 TREx D1 cells, calcium flux, dopamine EC80; hits give low values. actives 3.2% (n = 360,000); in the data active = activity change below about -30%; also: % is scaled to controls: 0 for no effect and ±100 for the full control effect
#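 HEK293 T-REx cells expressing inducible, force-coupled D1 receptor; no-wash Ca dye, 30–90 min RT. Cmpd → 180 s read at 1 Hz → EC80 DA → 180 s read.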
# D1 PAM: Potentiators of Human D1 Dopamine Receptor: qHTS. actives 0.036% (n = 360,000). HEK293 TREx D1 cells, calcium flux, dopamine EC20 potentiation. potentiation, % at 10 µM. D(1A) dopamine receptor (Homo sapiens), P21728; in the data active = potentiation above about 30%; also: 0% is about no effect
# DRD3 antagonist: qHTS of D3 Dopamine Receptor Antagonist: qHTS. D(3) dopamine receptor (Homo sapiens), P35462. D3R cells, DiscoveRx beta-arrestin luminescence, antagonist mode; hits give low values. max response, negative = inhibition, %. actives 2.5% (n = 360,000). AID 652054, 2013; in the data active = max response below about -50%; inconclusive = no clear call, values can overlap the other calls; also: % is scaled to controls: 0 for no effect and ±100 for the full control effect
#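 Cells plated overnight at 1500 cells/well, then exposed to library compounds with dopamine controls for 90 minutes at 37 degrees C. DiscoveRx reagent added for 30–60 minutes at room temperature; luminescence read, quantitative HTS format.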
# * marks the source's active call; other numbers are inactive results; ? = inconclusive; · = no result given; ! = not active in a repeat. A selection: hits, their analogues and other compounds. The true share with any hit is near 6%.
SMILES,D3 ag,D1 ag,D1 antagonist,D1 PAM,DRD3 antagonist
COC(=O)C1=C(C)N(Cc2ccccc2)C(=O)N[C@H]1c1ccccc1,13,100*,-6,-6,-6
CCCSc1nc2sc3c(c2c(=O)n1Cc1ccccc1)CC(C)(CC)OC3 (stereo not drawn),-10,-1,8,1,·
Brc1ccc(Oc2ncc(CN3CCN(c4ccccc4)CC3)s2)cc1,33*,7,-2,2,-60*
Cn1ccc(C(=O)Oc2ccc(C(=O)Nc3ccc(F)cc3F)cc2)n1,0,12,-44*,-3,5
O=C1c2ccccc2[C@@H]2C[C@@H](O)[C@H](Nc3cccc4ccccc34)CCN12,-53,·,·,·,-56*
CCCCCCOc1ccc(/C(C)=N/NC2=NCCN2)cc1,-4,39*,26,-5,18
COc1cc(C(c2c(C)[nH][nH]c2=O)c2c(C)[nH][nH]c2=O)ccc1OC(=O)c1cccc(C)c1,-14,1,1,-1,·
Cc1ccc2ncc3c(-c4ccc(F)cc4)nn(-c4cccc(F)c4)c3c2c1,-4,1,0,0,·
Cc1ccccc1NC(=O)CSC(N)=O,-4,10,7,-2,-11
Cc1[nH]n(C(N)=S)c(=O)c1N=Nc1ccc(S(=O)(=O)N2CCCC2)cc1,5,0,-30,-23,-78*
Cn1c(=O)cc(SCC(=O)NCCCN2CCN(c3ccc(F)cc3)CC2)c2ccccc21,-7,-1,-7,-10,-69*
CCC[C@H]1CN(Cc2ccccc2)C(=O)[C@@H]1CC(=O)NC,5,·,·,·,17
COC(=O)CSCc1nc(-c2ccc(C(=O)OC)cc2)oc1C,8,4,-1,-1,·
Cc1c(CCC(=O)NCCCn2ccnc2)c(=O)oc2c(C)c3occ(C(C)(C)C)c3cc12,4,2,-1,-5,-5
CC(C)(C)CC(=O)NC1CC(=O)N(c2ccc3c(c2)OCCO3)C1 (stereo not drawn),8,6,·,-3,·
CC1=NOC(=O)/C1=C\c1ccc(-c2cccc(Cl)c2)o1,3,1,-51*,-4,-8
CCCCN(C)CCCNC(=O)Cn1ncc2c3ccccc3n(Cc3ccccc3F)c2c1=O,-25,9,6,-4,·
CN(C)CCCNc1oc(-c2ccccc2Cl)nc1S(=O)(=O)c1ccc(F)cc1,-23,15,-15,-6,-61*
COc1cccc(CC(=O)N2CCCC(CO)(Cc3ccc(F)cc3F)C2)c1 (stereo not drawn),-3,7,-47*,-5,-1
CCCCCSc1nnc2c(n1)[nH]c1c(C)cccc12,-1,5,-30*,1,·
CC(=O)NC(CC(=O)NC(C)c1ccc(Cl)cc1Cl)c1ccccc1 (stereo not drawn),-19,0,11,-2,-51*
C=CCNCCCCOc1c(Cl)cc(C)cc1Br,-3,9,27,-9,18
COc1ccc(C(CNC(=O)COc2cccc(C)c2)N2CCCC2)cc1 (stereo not drawn),-3,2,8,-8,-76*
O=C(Nc1ccccc1OCc1cc(=O)n2ccccc2n1)c1ccccc1F,6,0,-9,1,·
CC(C)=CCC12Oc3cc(O)ccc3C1(O)Oc1cc(O)c([C@H]3C=C(C)CC(c4ccc(O)cc4O)[C@H]3C(=O)c3ccc(O)cc3O)c(O)c1C2=O (stereo partly drawn),-44,·,·,·,-52*
SMILES,D3 ag,D1 ag,D1 antagonist,D1 PAM,DRD3 antagonist
Cc1ccccc1Cn1cc(S(=O)(=O)c2ccc(Cl)cc2)c(=O)c2cc3c(cc21)OCO3,-13,3,5,1,·
N#Cc1cc2c(nc1SCc1ccc(Cl)cc1)CCCC2,1,1,-10,-5,-64*
Nc1ncnc2c1ncn2[C@H]1C[C@H](O)[C@@H](CO)O1,-17,1,3,1,0
CCCCN1C2CCCC1CC(NC(=O)c1cccc(OC)c1)C2 (stereo not drawn),-15,0,-5,-8,-17
Cc1cccc(N=C2NC(=O)/C(=C/c3cccnc3)S2)c1C,-4,1,-5,-4,-61*
Cn1cccc1C(=O)Nc1nc(-c2ccccn2)cs1,-3,1,-4,0,-56*
CC1CN(c2ccc([N+](=O)[O-])c(NCCOc3ccc(Cl)cc3)c2)CC(C)N1 (stereo not drawn),-5,39*,-9,-5,-21
COc1ccc(S(=O)(=O)N2CCOCC2)cc1NC(=O)c1ccc(S(=O)(=O)N(C)c2ccccc2OC)cc1,-3,·,·,·,7
Cc1ccc(S(=O)(=O)Nc2ccc3nc(C)sc3c2)cc1,1,15,-34*,-1,22
CCOC(=O)c1c(C)[nH]c(C(=O)OCC(=O)Nc2ccccc2)c1C,-1,26,-73*,-12,1
CC1=C(/C=C/C(C)=C/C=C/C(C)=C/C(=O)Nc2ccc(O)cc2)C(C)(C)CCC1,69*!,1,·,4,23
Brc1cccc(OCCCCN2CCCCC2)c1,-29,9,18,-2,-92*
O=C(NC1CC1)c1ccc(Cn2c(SCc3ccccc3F)nc3cccnc32)cc1,-7,13,12,-4,·
Nc1cccc(NC(=O)c2cccs2)c1,1,-1,9,-1,18
Cc1ccc(C(C)C)c(OCC(O)CN2CCc3ccccc3C2)c1 (stereo not drawn),-16,27,-8,0,?
Cc1ccc(C(=O)NCc2ccc3c(c2)CCO3)cc1C,0,3,-48*,-3,25
CCc1ccc(NC(=O)CSc2ncc(S(=O)(=O)c3cc(C)ccc3C)c(=O)[nH]2)cc1,8,1,-9,0,·
CCOC(=O)c1c(C)[nH]c(C)c1S(=O)(=O)N(C)CC(=O)Nc1cc(Cl)ccc1C,0,4,-11,-3,·
O=C(Nc1ccccc1)OC1CCCCc2cccnc21 (stereo not drawn),1,1,-6,-2,8
COc1ccc(NC(=O)N2CCCCCC2)cc1,-2,1,-37*,-17,0
Cn1nnnc1SCCCNCc1cc(Cl)ccc1OCc1ccccc1F,-23,28,-7,-2,·
O=c1cc(CO)oc(CN2CCN(c3cccc(C(F)(F)F)c3)CC2)c1O,1,-2,18,5,-64*
CCOc1ccc(-n2c(SCC(=O)N3CCCC3)nc3c([nH]c4ccccc43)c2=O)cc1,-7,3,7,-5,·
COc1ccc2oc(C(=O)NCc3ccccc3CN3CCCC3)c(C)c2c1,-6,6,-57*,·,-8
CCOC(=O)c1sc(NC(=S)NC(=O)C2CCCC2)cc1C,9,2,6,9,7
Cc1ccc(NC(=O)Cn2c(-c3cncs3)nc3ccccc32)cc1Br,3,6,-17,-1,·
COc1ccc(Cl)cc1-c1cc(C(=O)NCC2CCCCC2)[nH]n1,-16,·,·,·,-58*
